Active and inactive are the calls of the source.

In PubChem BioAssay one finds composite z-score, z-score and composite Z-score data, which are given here for six compounds.

The subject of experiment [1] is Human papillomavirus type 1a protein E7 (residues 44-93). Nature of the experiment: small molecules binding HPV E7 44-93 – biochemical, small-molecule microarray, residues 44-93, 635 nm fluorescence, primary screen (AID 1108).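 Note: E7 fragment applied at 1 µg/mL in TBST for 1 h at 4 C; score combines spot fluorescence with its signal to noise ratio.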 Particulars: fluorescence 635 nm, higher = more signal.
The nature of experiment [2]: hepatitis C replication reporter changes, two-sided – Huh7 cells, luciferase reporter, HCV replication inhibitor project, primary screen (AID 1109).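 Note: huh7 hepatoma cells harbouring a luciferase neomycin HCV replicon reporter; luciferase luminescence as measure of HCV replicon replication; test concentration not given here.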 The note with it: Huh7 HCV replicon luciferase reporter, 48 h; higher = more signal. (In general: In a reporter assay the amount or activity of a reporter protein is the signal.)
Experiment [3] deals with Left-right determination factor 2 (Homo sapiens) (UniProt O00292). Nature of the experiment: small molecules binding LEFTY2 protein – biochemical, small-molecule microarray, 635 nm fluorescence scan, primary screen (AID 1110). Particulars: higher = more signal.
Experiment [4] deals with Calmodulin-1 (Homo sapiens) (UniProt P0DP23). The experiment can be described thus: small molecules binding calmodulin-1 with EGTA – biochemical, small-molecule microarray, Cy5-labelled CALM1, profiling panel (AID 1111).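 Note: labelled calmodulin applied in Tris saline Tween buffer holding calcium plus EGTA and DTT.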 The note with it: Cy5-CALM1 binding fluorescence, higher = more signal.
Experiment [5] has the same target. Nature of the experiment: small molecules binding Ca-loaded calmodulin-1 – biochemical, small-molecule microarray, Cy5-labelled CALM1, plus calcium, artefact control for SMM control-protein annotation, profiling panel (AID 1112).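 Note: score merges spot fluorescence with signal to noise from triplicate slides.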 The note with it: Cy5-CALM1 binding fluorescence, higher = more signal.
Experiment [6] can be described thus: probe aWnt5a binding to arrayed compounds – biochemical, biotinylated probe, 635/667 nm fluorescence, primary screen (AID 1113).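 Note: score merges 667 nm fluorescence intensity with signal-to-noise per printed feature.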 Particulars: small-molecule microarray, higher = more signal.
The nature of experiment [7]: probe aShh binding to arrayed compounds – biochemical, biotinylated probe, 635/667 nm fluorescence, primary screen (AID 1114).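 Note: probe is biotin-labelled aShh protein from a stem cell growth factor screen; measures binding of labelled protein to compounds printed on the slide; score merges feature fluorescence at 667 nm with signal-to-noise.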 The note with it: small-molecule microarray, higher = more signal.
A short description of experiment [8]: probe aNog binding to arrayed compounds – biochemical, biotinylated probe, 635/667 nm fluorescence, primary screen (AID 1115).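 Note: probe is biotinylated aNog protein used at 0.15 µg/mL for 1 h at 4 C; z-score combines 667 nm fluorescence of each spot with its signal to noise.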 Particulars: small-molecule microarray, higher = more signal.
In experiment [9] the target is Torsin-1A-interacting protein 1 (Homo sapiens) (UniProt Q5JTV8). The experiment can be described thus: compound microarray binding of lysate hLAP1 – cell lysate, small-molecule microarray, COS7 lysate, 635/667 nm fluorescence, primary screen (AID 1116). Particulars: 635 nm fluorescence, higher = more signal.
Experiment [10] deals with Alpha-bungarotoxin (Bungarus multicinctus) (UniProt P60615). Nature of the experiment: compounds binding labelled alpha-BTX control protein – biochemical, small-molecule microarray, Alexa647 label, 635/667 nm fluorescence, artefact control for SMM control protein annotation, profiling panel (AID 1117). The note with it: alpha-BTX-A647 binding fluorescence, higher = more signal.

Experiment [11] addresses Albumin (Bos taurus) (UniProt P02769). Nature of the experiment: compounds binding labelled BSA control protein – biochemical, small-molecule microarray, Alexa647 label, 635/667 nm fluorescence, artefact control for SMM control protein annotation, profiling panel (AID 1118).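 Note: score merges 667 nm emission intensity and signal-to-noise per printed compound spot.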 The note with it: BSA-A647 binding, fluorescence 635 nm, higher = more signal.
Experiment [12] in a line: probe aXIP binding to arrayed compounds – biochemical, NeuroSMM set, 635/667 nm fluorescence, primary screen (AID 1119).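 Note: probe is the protein aXip251-270 applied at 1 µg/mL to compound-printed slides; binding of probe to printed compounds measured as 667 nm fluorescence plus signal to noise.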 Particulars: small-molecule microarray, higher = more signal, called active from +8 up or from −8 down.
A short description of experiment [13]: probe aNOTCH3 binding on compound microarray – biochemical, small-molecule microarray, 635/667 nm fluorescence, primary screen (AID 1120).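 Note: probe is a biotin-tagged antibody raised against NOTCH3 rather than NOTCH3 protein; score merges spot fluorescence near 667 nm with spot signal to noise.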 Particulars: higher = more signal.
Experiment [14] can be described thus: probe aNOTCH2 binding on compound microarray – biochemical, small-molecule microarray, 635/667 nm fluorescence, primary screen (AID 1121).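 Note: score merges feature fluorescence read at 667 nm with its signal to noise.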 Particulars: higher = more signal.
The target in experiment [15] is Carbonic anhydrase 2 (Homo sapiens) (UniProt P00918). Nature of the experiment: compounds binding carbonic anhydrase 2 – biochemical, small-molecule microarray, Alexa647-labelled CAII, profiling panel (AID 1122). Particulars: CAII-A647 binding fluorescence, higher = more signal.
Experiment [16] is described as follows: COS7 lysate on small-molecule microarray, probe aHis, 635 nm (AID 1123).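 Note: z-score combines 667nm fluorescence intensity with signal-to-noise per printed compound spot.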 Particulars: COS7 cell lysate, fluorescence, higher = more signal.
Experiment [17] is described as follows: probe aLAP1 signal on lysate-treated microarray – cell lysate, small-molecule microarray, COS7 lysate, primary screen (AID 1124).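 Note: lysate comes from COS7 cells expressing LAP1 and is applied at 0.3 µg/mL; score merges spot fluorescence near 667 nm with signal-to-noise over triplicate slides.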 The note with it: probe aLAP1, fluorescence, higher = more signal.
Experiment [18] deals with Sam68 (KHDRBS1). Nature of the experiment: compounds binding KHDRBS1 protein – biochemical, small-molecule microarray, 635 nm fluorescence, primary screen (AID 1125).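 Note: score merges 667 nm channel intensity with signal to noise over triplicate slides.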 The note with it: higher = more signal.
Experiment [19] has as its system Chordin-like protein 2 (CHRDL2). The experiment can be described thus: compounds binding chordin-like 2 – biochemical, small-molecule microarray, 635 nm fluorescence, primary screen (AID 1126).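 Note: printed compound slides probed with Chrdl2 protein at 4 µg/mL for 1 h at 4 C; score merges 667 nm emission intensity with signal to noise over three replicate slides.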 The note with it: fluorescence 635 nm, higher = more signal.
Experiment [20] concerns the target Concanavalin-A (Canavalia ensiformis) (UniProt P02866). The experiment can be described thus: compounds binding concanavalin A lectin – biochemical, small-molecule microarray, Alexa647 label, 635 nm, artefact control for SMM control protein annotation, primary screen (AID 1127).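 Note: z combines 667 nm emission intensity with signal-to-noise across three replicate slides.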 The note with it: ConA-A647 binding fluorescence, higher = more signal.

Sequence of Left-right determination factor 2 (Homo sapiens) (O00292 whole entry, looked up): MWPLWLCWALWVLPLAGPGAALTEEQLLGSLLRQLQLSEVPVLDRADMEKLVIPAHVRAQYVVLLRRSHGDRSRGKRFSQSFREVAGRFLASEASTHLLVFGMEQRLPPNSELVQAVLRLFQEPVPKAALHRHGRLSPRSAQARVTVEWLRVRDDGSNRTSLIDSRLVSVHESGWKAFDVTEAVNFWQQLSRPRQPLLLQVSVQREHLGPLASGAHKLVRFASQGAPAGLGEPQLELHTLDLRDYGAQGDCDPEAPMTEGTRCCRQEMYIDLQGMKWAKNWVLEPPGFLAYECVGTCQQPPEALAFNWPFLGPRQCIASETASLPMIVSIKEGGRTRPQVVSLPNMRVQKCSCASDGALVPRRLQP
Sequence of Alpha-bungarotoxin (Bungarus multicinctus) (P60615 whole entry, looked up): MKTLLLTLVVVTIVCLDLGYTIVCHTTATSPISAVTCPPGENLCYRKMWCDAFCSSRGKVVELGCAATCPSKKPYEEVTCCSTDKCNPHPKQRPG
Sequence of Torsin-1A-interacting protein 1 (Homo sapiens) (Q5JTV8 whole entry, looked up): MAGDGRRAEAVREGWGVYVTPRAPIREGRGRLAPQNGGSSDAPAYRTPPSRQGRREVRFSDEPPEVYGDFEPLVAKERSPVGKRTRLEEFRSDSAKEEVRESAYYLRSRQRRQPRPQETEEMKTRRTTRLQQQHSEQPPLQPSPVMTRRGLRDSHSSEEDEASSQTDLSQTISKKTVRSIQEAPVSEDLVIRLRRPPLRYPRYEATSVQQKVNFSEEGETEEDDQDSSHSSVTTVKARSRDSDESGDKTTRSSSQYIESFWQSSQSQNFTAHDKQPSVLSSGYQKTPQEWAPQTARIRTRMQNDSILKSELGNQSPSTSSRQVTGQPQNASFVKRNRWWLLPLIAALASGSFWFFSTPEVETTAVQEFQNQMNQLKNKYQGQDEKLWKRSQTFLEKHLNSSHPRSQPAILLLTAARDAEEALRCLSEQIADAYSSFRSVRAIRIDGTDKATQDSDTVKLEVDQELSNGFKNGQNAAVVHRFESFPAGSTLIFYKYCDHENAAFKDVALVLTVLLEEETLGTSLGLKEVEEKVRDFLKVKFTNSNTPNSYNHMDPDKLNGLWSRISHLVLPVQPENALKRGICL
Sequence of Concanavalin-A (Canavalia ensiformis) (P02866 whole entry, looked up): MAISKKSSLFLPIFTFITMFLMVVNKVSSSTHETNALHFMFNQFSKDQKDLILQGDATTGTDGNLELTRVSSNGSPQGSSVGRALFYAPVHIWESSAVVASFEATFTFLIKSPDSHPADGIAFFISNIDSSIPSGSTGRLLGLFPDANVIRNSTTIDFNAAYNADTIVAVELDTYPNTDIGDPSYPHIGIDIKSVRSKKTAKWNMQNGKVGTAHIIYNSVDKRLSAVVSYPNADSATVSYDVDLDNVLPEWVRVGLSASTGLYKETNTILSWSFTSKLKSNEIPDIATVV
Sequence of Albumin (Bos taurus) (P02769 whole entry, looked up): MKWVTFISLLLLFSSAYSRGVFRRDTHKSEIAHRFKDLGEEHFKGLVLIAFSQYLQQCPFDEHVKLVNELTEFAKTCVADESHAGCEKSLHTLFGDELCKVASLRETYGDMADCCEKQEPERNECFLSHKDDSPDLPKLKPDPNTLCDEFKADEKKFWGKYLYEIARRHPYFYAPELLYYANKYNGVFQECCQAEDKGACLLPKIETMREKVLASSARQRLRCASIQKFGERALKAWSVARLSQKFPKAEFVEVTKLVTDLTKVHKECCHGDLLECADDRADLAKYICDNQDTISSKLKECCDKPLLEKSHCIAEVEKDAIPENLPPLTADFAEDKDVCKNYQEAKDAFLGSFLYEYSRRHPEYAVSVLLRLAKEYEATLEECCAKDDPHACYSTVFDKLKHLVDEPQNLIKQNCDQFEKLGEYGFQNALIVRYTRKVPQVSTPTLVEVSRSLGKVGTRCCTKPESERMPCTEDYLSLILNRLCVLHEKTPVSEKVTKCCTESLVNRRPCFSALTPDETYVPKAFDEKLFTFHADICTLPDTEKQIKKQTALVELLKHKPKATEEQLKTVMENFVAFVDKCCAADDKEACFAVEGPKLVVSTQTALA

Take `CO[C@H]1O[C@H](CO)[C@@H](OC(=O)Nc2ccc(Oc3ccccc3)cc2)[C@H](OC(=O)Nc2ccccc2-c2ccccc2)[C@H]1OC(=O)Nc1ccccc1-c1ccccc1`: the composite z-score in [1] is 0.383; in experiment [3] it was 0.975; in [4], 2.09; in experiment [5], -0.107; in experiment [6], 0.0676; in experiment [7], 0.11. For the same compound, the composite z-score in experiment [8] was 0.786; in experiment [9] it was 1.77; in [10] it was 2.98; in [11] it was 0.892; in experiment [13] it was 0.289; in [14], -0.0519. Also, the composite z-score in [15] turned out to be 0.442; in [16] it was 2.68; in [17] it was 1.26; in [18] it was 1.31; in experiment [19], 0.203; in [20] it was 1.18. The same compound registered a z-score in [2] of -3.97. Also, the composite Z-score in [12] was -0.0478 (inactive).
As to `C=CC[C@]1(C(=O)O)N=C(c2ccc(OCCCO)cc2)O[C@H]1c1ccccc1N=[N+]=[N-]`, the composite z-score is -0.914 in experiment [1]; -0.753 in experiment [3]; 1.74 in [4]; 0.768 in experiment [5]; 0.055 in experiment [6]; -0.0243 in experiment [7]. Moreover, the composite z-score in experiment [8] is -0.0069; in experiment [9] it was 1.45; in experiment [10] it was 0.0298; in experiment [11], 0.548; in [13] it was 0.0807; in [14], -0.159. Further, the composite z-score in [15] is 0.668; in experiment [16], 1.45; in [17], 1.24; in experiment [18] it was 0.0203; in [19], -0.37; in experiment [20], 0.642. Also, the z-score in experiment [2] was 1.65. For the same compound, in [12], the composite Z-score is 0.0407 (inactive).
Take `CC(C)(C)OC(=O)CC[C@]1(C(=O)N2CCCCC2)N=C(c2ccc(OCCCO)cc2)O[C@H]1c1ccccc1`: the composite z-score in experiment [1] is 1.37; in [3], 0.538; in [4], 1.68; in experiment [5] it was -0.0194; in experiment [6] it was 0.0919; in [7], -0.138. For the same compound, the composite z-score in experiment [8] was 0.248; in [9] it was 1.89; in experiment [10] it was 2.02; in [11], 0.806; in [13], 0.261; in experiment [14] it was -0.127. Moreover, the composite z-score in experiment [15] stood at 0.741; in experiment [16], 2.94; in experiment [17], 0.708; in experiment [18], 1.28; in experiment [19], 0.261; in [20], 1.13. The z-score in experiment [2] was -1.66. Also, the composite Z-score in experiment [12] is -0.0084 (inactive).
As for `CO[C@H]1COC(=O)[C@@H](C)COC(=O)[C@H](Cc2ccccc2)NC(=O)CC=C[C@H]1C`, the composite z-score in [1] was 0.334; in [3], 0.726; in [4], -1.69; in experiment [5], -1.8; in experiment [6], -0.135; in experiment [7], -0.143. The composite z-score was -0.454 in [8]; -0.115 in [9]; 0.0209 in experiment [10]; -0.73 in experiment [11]; -0.208 in experiment [13]; -0.223 in experiment [14]. In addition, the composite z-score was -0.315 in experiment [15]; -0.557 in [16]; -0.399 in [17]; 0.294 in experiment [18]; 1.48 in [19]; -0.268 in experiment [20]. The z-score in [2] was -0.082. Also, in experiment [12], the composite Z-score is 0.0953 (inactive).
Regarding `C=CCC(OC(C)=O)[C@@H]1[C@@H](N(Cc2cc3ccccc3o2)C(=O)c2ccc(C)cc2)c2cc(OCCCO)ccc2N1C(=O)c1ccc2ccccc2n1` (stereo not given in full), the composite z-score in [1] was -0.185; in experiment [3] it was 0.21; in experiment [4], -0.197; in experiment [5] it was 0.574; in experiment [6], -0.148; in [7] it was -0.043. The composite z-score in [8] was 0.421; in experiment [9], -0.0354; in experiment [10] it was 0.432; in experiment [11], 0.659; in [13], -0.0984; in [14], -0.0037. The composite z-score in experiment [15] is -0.135; in experiment [16], 0.043; in experiment [17], -0.348; in experiment [18], 0.0268; in experiment [19] it was 0.194; in [20], -0.304. Moreover, the z-score in [2] was 0.725. Moreover, the composite Z-score in experiment [12] is 0.0726 (inactive).
Regarding `N#Cc1ccc(NN2C(C(O)c3ccc(I)cc3)C=CC3C(=O)N(c4ccccc4)C(=O)C32)cc1` (stereo not given), the composite z-score is 1.48 in experiment [1]; -0.417 in [3]; 1.58 in experiment [4]; 0.526 in experiment [5]; 0.0803 in experiment [6]; -0.16 in [7]. The composite z-score worked out at 1.56 in experiment [8]; 0.0108 in experiment [9]; 1.32 in experiment [10]; 0.946 in [11]; 0.212 in [13]; 0.139 in experiment [14]. For the same compound, the composite z-score in [15] was 0.74; in [16] it was 2.21; in [17], -0.809; in experiment [18], 1.29; in experiment [19], -0.389; in [20] it was 1.12. Besides, the z-score in experiment [2] turned out to be 1.56. Also, the composite Z-score in experiment [12] is 0.128 (inactive).
